Test systems include T-47D breast; MDA-MB-435 melanoma; SW-620 colon; MCF7 breast; HCT-116 colon; HCC-2998 colon; KM12 colon; BT-549 breast.
Assay in all cases: NCI-60 one-dose screen, 48 h (100 = growth as untreated, 0 = no growth, -100 = all killed)
Common to all, as to conditions: 10 µM unless noted

The structures appear in SMILES notation. About 83,000 compounds went through this panel and 20% of them were active in at least one assay; those are over-represented in the sample as a whole.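 Note: values are percent growth. 100 is the growth of untreated cells, values between 100 and 0 indicate rising inhibition; between -100 and 0 indicates cell death.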 Values without a mark were called inactive. The source made the active and inactive calls. Rule for the calls: active = growth percent below 10; inactive = the rest.

Turning to `Cc1ccc2c(c1)C(C)Cc1c(N(C)C)ncnc1N2C` (stereo not drawn), the growth with T-47D breast is 34.8%; with MDA-MB-435 melanoma it was -6.18% (active); in the test on SW-620 colon, 20.6%; in the test with MCF7 breast it was 16.9%; in the test on HCT-116 colon, 19%; in the test with HCC-2998 colon, 58.2%. Moreover, the growth in the test on KM12 colon was 26.2%.

Regarding `COc1ccc(C2=NN(c3ccc(S(N)(=O)=O)cc3)C(c3cn(-c4ccccc4)nc3-c3ccc(Cl)cc3)C2)cc1` (stereo not drawn), the growth in the test on T-47D breast is 67.1%; with MDA-MB-435 melanoma, 79.3%; with SW-620 colon, 101%; in the test with MCF7 breast, 66.7%; in the test on HCT-116 colon it was 74.5%; in the test on HCC-2998 colon, 98.2%. For the same compound, the growth with KM12 colon was 88.6%.

As to `CCCC1OC(c2ccc(C(C)C)cc2)OCC1CC` (stereo not drawn), the growth with T-47D breast was 85.7%; in the test with BT-549 breast, 102%; with SW-620 colon, 112%; in the test with MCF7 breast it was 94.7%; with HCT-116 colon, 93.9%; in the test with HCC-2998 colon it was 103%. The growth with KM12 colon was 107%.

For `C=C1C(=O)O[C@H]2[C@H](O)[C@@H](C)CCC/C(C)=C/CC[C@@]3(C)O[C@@H]3C[C@@H]12`, the growth in the test with T-47D breast is 97.2%; with MDA-MB-435 melanoma it was 94.4%; in the test with SW-620 colon, 79.9%; in the test with MCF7 breast, 69.1%; in the test with HCT-116 colon, 74.3%; in the test with HCC-2998 colon it was 111%. Besides, the growth in the test on KM12 colon is 119%.

With `Cc1ccnc2nc(C(=O)OCC(=O)Nc3ccc(-c4ccccc4)cc3)nn12`, the growth in the test on T-47D breast is 111%; in the test on BT-549 breast, 96.3%; in the test with SW-620 colon it was 109%; with HCT-116 colon, 96%; in the test with HCC-2998 colon, 105%; in the test with KM12 colon it was 119%.

Regarding `Cc1ccc2nc(-c3c(N)n[nH]c3CCCO)[nH]c(=O)c2c1`, the growth with T-47D breast is 111%; with BT-549 breast, 104%; in the test on SW-620 colon, 101%; in the test on HCT-116 colon, 109%; in the test on HCC-2998 colon, 111%; with KM12 colon, 111%.

Consider `Cc1oc2nc[nH]c(=O)c2c1C(=O)/C=C/c1ccc(Cl)cc1Cl`, for which the growth in the test with BT-549 breast was 73.8%; in the test on MDA-MB-435 melanoma, 57.2%; in the test with SW-620 colon, 31.2%; in the test on MCF7 breast it was 39%; in the test on HCT-116 colon, 36.3%; in the test on HCC-2998 colon, 102%.

In the case of `CCn1cc(C(=O)O)c(=O)c2cc(F)c(N3CCN(S(=O)(=O)c4c(C)cc(C)cc4C)CC3)cc21`, the growth with T-47D breast is 74.1%; in the test on SW-620 colon, 95.1%; in the test on MCF7 breast, 93.7%; in the test on HCT-116 colon, 79.2%; in the test with HCC-2998 colon it was 82.5%; with KM12 colon it was 87.2%.

In the case of `COc1ccc(-c2nc(-c3nc4ccc(F)cc4[nH]3)cc3c2[nH]c2ccccc23)cc1`, the growth with T-47D breast is 40.8%; in the test on MDA-MB-435 melanoma, 27.5%; in the test on SW-620 colon it was 48.3%; with MCF7 breast, 32.2%; with HCT-116 colon, 25.3%; with HCC-2998 colon, 30.9%. Besides, the growth in the test on KM12 colon is 23.4%.

Regarding `COc1ccc(-c2nc3sccn3c2-c2ccnc(NCCCNS(=O)(=O)c3ccc(C)cc3)n2)cc1`, the growth in the test with T-47D breast was -6.34% (active); with MDA-MB-435 melanoma, 23.4%; in the test with SW-620 colon, 38.6%; in the test with MCF7 breast, 34.3%; in the test on HCT-116 colon, 25%; with HCC-2998 colon, 25.9%. Besides, the growth in the test on KM12 colon is 20.6%.

In the case of `COc1cc(C(=O)OCCCCCCCCCCC[P+](c2ccccc2)(c2ccccc2)c2ccccc2)ccc1O`, the growth is -43.1% (active) with T-47D breast; -46.7% (active) in the test with MDA-MB-435 melanoma; -0.568% (active) with SW-620 colon; -33.6% (active) with HCT-116 colon; 19.3% in the test on HCC-2998 colon; -80.6% (active) in the test on KM12 colon.

For the compound `CNC(=O)Cc1nc(-c2cccc(NS(=O)(=O)c3c(F)cccc3F)c2F)c(-c2ccnc(Nc3ccccc3)n2)s1`, the growth in the test on T-47D breast is 60.2%; with MDA-MB-435 melanoma, 48.3%; in the test with SW-620 colon it was 66.8%; in the test with MCF7 breast it was 86.2%; in the test with HCT-116 colon it was 9.43% (active); in the test with HCC-2998 colon, 84.6%. Besides, the growth with KM12 colon is 70.2%.

Turning to `CSc1nc(-c2cc3ccccc3o2)cc(-c2ccc(Cl)cc2)c1C#N`, the growth in the test on T-47D breast was 24.7%; with MDA-MB-435 melanoma, 111%; in the test with SW-620 colon, 71.1%; in the test on MCF7 breast it was 14%; with HCC-2998 colon it was 85.6%; in the test on KM12 colon, 40.4%.

As to `CCN1C(=O)N(CC)C2Nn3c(s/c(=C4\C(=O)N(C5CCCC5)c5ccccc54)c3=O)=NC21` (stereo not drawn), the growth in the test with BT-549 breast is 79.3%; in the test on MDA-MB-435 melanoma, -15.9% (active); in the test on SW-620 colon it was 53.9%; with MCF7 breast, 45.7%; in the test on HCT-116 colon, 19.8%; in the test with HCC-2998 colon it was 91.8%. Besides, in the test with KM12 colon, the growth is 23.8%.

As to `COC(=O)CC/C(C)=N\Nc1ccc([N+](=O)[O-])cc1`, the growth was 42% in the test with T-47D breast; 31.7% in the test on MDA-MB-435 melanoma; 54.4% in the test on SW-620 colon; 77.1% in the test on MCF7 breast; 66.1% in the test on HCC-2998 colon; 24.3% in the test on KM12 colon.

Turning to `Nc1c(C(=O)Nc2cccc([N+](=O)[O-])c2)sc2nc3c(cc12)C(O)CCC3` (stereo not drawn), the growth with BT-549 breast was 58.1%; in the test with MDA-MB-435 melanoma it was -22.9% (active); in the test on SW-620 colon it was 37.9%; in the test with MCF7 breast, 15.2%; with HCT-116 colon it was 24.1%; in the test with HCC-2998 colon it was 87.6%.

In the case of `Nc1cccc2c1CN(C1CCC(=O)NC1=O)C2=O` (stereo not drawn), the growth in the test with T-47D breast is 97.5%; in the test on MDA-MB-435 melanoma, 101%; in the test with SW-620 colon, 95.6%; in the test with MCF7 breast, 94.5%; in the test on HCT-116 colon, 114%; with KM12 colon, 98.1%.

On to `CCN1C(=O)N(CC)C2C1NN=c1s/c(=C\c3cccc(F)c3)c(=O)n12` (stereo not drawn), for which the growth in the test with BT-549 breast was 17.1%; in the test on MDA-MB-435 melanoma, -34.1% (active); in the test with SW-620 colon it was 28.5%; in the test on MCF7 breast, 20%; with HCT-116 colon it was 6.81% (active); in the test on HCC-2998 colon it was 19.5%. For the same compound, the growth in the test on KM12 colon was 11.2%.

With `COC(=O)[C@H]1[C@H](OC)[C@@H](OC(=O)/C=C/c2ccncc2)CC2CN3CCc4c([nH]c5cc(OC)ccc45)[C@@H]3C[C@@H]21` (stereo partly drawn), the growth is 36.8% in the test with T-47D breast; 77.9% with MDA-MB-435 melanoma; 74% with SW-620 colon; 61.1% in the test on HCT-116 colon; 122% in the test on HCC-2998 colon; 93.6% with KM12 colon.

For `COc1cc(NCCCN=C(N)NC(N)=NC(C)C)c2ncccc2c1`, the growth with T-47D breast is -2.75% (active); in the test with MDA-MB-435 melanoma it was 96.9%; with SW-620 colon, 86.6%; in the test with HCT-116 colon, 17.3%; with HCC-2998 colon it was 55.8%; in the test with KM12 colon, 30.6%.

For `O=C1Nc2ccc(Br)cc2C1=N/C=c1\[nH]c(=O)/c(=C/c2ccc(Cl)cc2)s1`, the growth with T-47D breast was 80%; in the test on MDA-MB-435 melanoma, 104%; with SW-620 colon, 104%; in the test with HCT-116 colon it was 87.9%; in the test with HCC-2998 colon it was 118%; in the test on KM12 colon it was 107%.

As to `CCN1C(=O)N[C@H]2[C@@H]3NC(=O)c4ccc(Cl)n4[C@@H]3C[C@]21O`, the growth with T-47D breast was -7.84% (active); with MDA-MB-435 melanoma it was 0.981% (active); with SW-620 colon, 3.96% (active); in the test with MCF7 breast, 1.38% (active); in the test on HCT-116 colon it was 0.673% (active); in the test on HCC-2998 colon, 2.42% (active). For the same compound, the growth with KM12 colon was 5.68% (active).

In the case of `COc1ccc(OC)c(/C=C2\Oc3cc(OCCN4CCCC4)ccc3C2=O)c1`, the growth is 95.7% in the test with BT-549 breast; 97% in the test on MDA-MB-435 melanoma; 81.4% with SW-620 colon; 88.1% in the test with MCF7 breast; 69% in the test with HCT-116 colon; 98.7% in the test on HCC-2998 colon. Also, the growth with KM12 colon was 85.4%.

With `Cc1ccc(-c2csc3nc(C)c(CCCl)c(=O)n23)cc1`, the growth in the test with T-47D breast was 76.7%; in the test with MDA-MB-435 melanoma it was 97.3%; in the test with SW-620 colon it was 99.2%; with MCF7 breast, 78.3%; in the test with HCT-116 colon, 89.4%; in the test with HCC-2998 colon, 109%. Further, the growth in the test with KM12 colon is 103%.

For the compound `Cc1cc(N/C=c2\sc3ncnn3c2=O)no1`, the growth with T-47D breast is 96.1%; in the test on MDA-MB-435 melanoma, 97.6%; in the test on SW-620 colon, 98.8%; in the test with MCF7 breast, 86.1%; in the test with HCT-116 colon, 95.1%; in the test on HCC-2998 colon it was 96.9%. Further, in the test with KM12 colon, the growth was 84.3%.

Source of the values: PubChem BioAssay (NCI).
